Experimental data taken from the supplement of paper PMC11732987, “Enantioselective OTUD7B fragment discovery through chemoproteomics screening and high-throughput optimisation” (Communications Chemistry, 2025).

How the values were obtained:
Assay in all cases: log2 ratio of Biotin-Ahx-Ub-VS probe labelling (fragment/DMSO); higher = less target engagement (more negative = stronger competition), active = hit call of the paper (q ≤ 0.05, log2 ratio ≤ -1)
Details in all cases: compound concentration: 200 uM; treatment time: 3 h
USP34 = USP34 (UniProt Q70CQ2)
Sequence of USP34 (Q70CQ2 whole entry, the tested form may be a part): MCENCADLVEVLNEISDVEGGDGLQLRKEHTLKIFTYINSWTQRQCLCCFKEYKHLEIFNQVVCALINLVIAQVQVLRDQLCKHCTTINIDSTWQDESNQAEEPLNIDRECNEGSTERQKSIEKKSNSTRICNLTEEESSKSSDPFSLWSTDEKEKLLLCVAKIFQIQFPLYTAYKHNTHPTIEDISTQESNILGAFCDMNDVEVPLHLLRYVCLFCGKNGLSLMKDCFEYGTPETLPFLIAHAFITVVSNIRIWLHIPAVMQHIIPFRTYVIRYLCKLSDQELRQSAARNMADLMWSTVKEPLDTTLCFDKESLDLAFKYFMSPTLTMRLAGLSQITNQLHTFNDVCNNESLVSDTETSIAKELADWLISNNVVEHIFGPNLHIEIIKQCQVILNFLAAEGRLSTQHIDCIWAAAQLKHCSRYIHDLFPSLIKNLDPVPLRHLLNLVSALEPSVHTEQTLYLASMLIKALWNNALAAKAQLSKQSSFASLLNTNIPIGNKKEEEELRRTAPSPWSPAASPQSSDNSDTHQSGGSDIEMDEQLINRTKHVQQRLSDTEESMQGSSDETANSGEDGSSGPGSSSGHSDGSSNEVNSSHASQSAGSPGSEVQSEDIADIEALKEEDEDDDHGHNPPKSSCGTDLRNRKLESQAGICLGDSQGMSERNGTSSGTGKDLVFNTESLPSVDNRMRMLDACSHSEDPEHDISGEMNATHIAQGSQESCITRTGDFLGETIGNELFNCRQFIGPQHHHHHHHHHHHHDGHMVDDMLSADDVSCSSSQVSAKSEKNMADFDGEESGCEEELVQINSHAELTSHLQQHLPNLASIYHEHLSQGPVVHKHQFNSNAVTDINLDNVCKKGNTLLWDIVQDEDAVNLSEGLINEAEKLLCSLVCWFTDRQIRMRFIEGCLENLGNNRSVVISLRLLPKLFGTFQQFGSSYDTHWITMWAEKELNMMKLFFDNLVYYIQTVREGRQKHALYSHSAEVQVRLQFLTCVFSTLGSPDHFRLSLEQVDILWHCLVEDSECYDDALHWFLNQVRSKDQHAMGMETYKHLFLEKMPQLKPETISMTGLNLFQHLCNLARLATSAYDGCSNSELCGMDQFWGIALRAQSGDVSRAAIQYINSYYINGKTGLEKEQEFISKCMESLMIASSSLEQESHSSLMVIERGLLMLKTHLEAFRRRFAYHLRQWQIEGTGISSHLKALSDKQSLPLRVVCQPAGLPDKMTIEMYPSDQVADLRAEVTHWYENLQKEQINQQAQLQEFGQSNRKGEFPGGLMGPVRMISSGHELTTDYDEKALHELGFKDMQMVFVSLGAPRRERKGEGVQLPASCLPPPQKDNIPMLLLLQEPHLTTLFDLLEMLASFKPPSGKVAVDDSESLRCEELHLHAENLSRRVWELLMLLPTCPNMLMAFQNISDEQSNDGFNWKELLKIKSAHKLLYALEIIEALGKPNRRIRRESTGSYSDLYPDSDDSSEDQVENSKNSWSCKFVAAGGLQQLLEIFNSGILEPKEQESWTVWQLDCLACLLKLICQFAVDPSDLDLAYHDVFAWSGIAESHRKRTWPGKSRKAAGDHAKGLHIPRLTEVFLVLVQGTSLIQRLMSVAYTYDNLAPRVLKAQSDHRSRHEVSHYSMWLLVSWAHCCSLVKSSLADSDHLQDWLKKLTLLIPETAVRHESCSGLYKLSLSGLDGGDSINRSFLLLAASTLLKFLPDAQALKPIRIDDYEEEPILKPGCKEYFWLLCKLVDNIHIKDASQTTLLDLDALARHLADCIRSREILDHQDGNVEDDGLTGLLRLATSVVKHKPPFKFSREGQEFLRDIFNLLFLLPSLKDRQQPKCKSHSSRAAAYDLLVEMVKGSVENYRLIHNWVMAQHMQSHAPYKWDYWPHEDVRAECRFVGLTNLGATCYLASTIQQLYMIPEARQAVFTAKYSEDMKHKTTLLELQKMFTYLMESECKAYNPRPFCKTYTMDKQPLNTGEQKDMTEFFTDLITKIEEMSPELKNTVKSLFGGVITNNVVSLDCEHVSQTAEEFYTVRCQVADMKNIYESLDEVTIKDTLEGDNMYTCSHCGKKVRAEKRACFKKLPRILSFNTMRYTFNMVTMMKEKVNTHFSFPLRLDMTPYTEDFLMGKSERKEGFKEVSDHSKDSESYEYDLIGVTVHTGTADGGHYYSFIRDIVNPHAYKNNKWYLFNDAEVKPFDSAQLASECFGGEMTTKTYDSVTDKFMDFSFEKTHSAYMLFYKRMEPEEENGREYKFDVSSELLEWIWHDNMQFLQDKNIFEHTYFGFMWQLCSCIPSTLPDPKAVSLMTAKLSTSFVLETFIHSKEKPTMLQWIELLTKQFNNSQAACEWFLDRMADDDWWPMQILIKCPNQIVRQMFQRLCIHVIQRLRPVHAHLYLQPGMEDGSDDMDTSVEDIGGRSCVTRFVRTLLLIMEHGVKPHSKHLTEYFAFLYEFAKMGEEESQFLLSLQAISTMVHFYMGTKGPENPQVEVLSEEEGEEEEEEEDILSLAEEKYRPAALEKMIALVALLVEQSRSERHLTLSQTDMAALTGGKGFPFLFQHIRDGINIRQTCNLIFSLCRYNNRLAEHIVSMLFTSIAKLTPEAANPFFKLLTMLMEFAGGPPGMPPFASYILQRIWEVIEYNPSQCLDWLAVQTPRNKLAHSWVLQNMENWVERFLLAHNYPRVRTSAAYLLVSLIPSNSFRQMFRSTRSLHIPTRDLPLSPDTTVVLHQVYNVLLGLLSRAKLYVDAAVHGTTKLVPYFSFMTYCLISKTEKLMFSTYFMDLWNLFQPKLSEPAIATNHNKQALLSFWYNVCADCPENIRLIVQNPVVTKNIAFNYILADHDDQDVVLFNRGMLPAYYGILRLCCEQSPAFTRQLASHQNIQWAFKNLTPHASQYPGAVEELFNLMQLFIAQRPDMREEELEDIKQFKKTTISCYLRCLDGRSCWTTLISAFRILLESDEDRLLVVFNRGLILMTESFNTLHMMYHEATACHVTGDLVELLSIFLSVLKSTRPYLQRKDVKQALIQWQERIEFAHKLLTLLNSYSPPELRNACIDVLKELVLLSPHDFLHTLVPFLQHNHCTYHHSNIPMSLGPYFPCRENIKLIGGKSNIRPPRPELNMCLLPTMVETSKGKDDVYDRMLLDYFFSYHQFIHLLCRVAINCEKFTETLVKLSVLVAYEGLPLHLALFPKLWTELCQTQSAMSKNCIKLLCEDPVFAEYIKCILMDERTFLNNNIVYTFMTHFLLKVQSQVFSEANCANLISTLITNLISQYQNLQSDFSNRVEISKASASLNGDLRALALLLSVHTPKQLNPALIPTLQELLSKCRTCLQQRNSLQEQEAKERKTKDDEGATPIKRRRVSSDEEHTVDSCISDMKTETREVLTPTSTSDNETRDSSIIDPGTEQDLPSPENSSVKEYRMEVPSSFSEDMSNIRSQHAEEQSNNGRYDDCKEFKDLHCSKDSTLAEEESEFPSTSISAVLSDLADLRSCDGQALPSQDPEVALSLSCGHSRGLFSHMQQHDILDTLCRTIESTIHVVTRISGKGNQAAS
Method in brief: (§1)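 HEK293T lysate in Tris/CHAPS/IGEPAL buffer with protease inhibitors (495 µg per sample) was given fragment at 200 µM or vehicle for 3 h, in triplicate. It then received Biotin-Ahx-Ub-VS at 0.5 µM final for 1 h. Labelled DUBs were NeutrAvidin-enriched, digested with LysC and trypsin, and run by diaPASEF LC-MS/MS. Values are average log2 fragment/vehicle ratios by unpaired t-test on global-median-normalised Spectronaut quantities of proteins with ≥2 unique peptides.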

USP36 = target: T1, USP36 (UniProt Q9P275)
T1 sequence (whole entry): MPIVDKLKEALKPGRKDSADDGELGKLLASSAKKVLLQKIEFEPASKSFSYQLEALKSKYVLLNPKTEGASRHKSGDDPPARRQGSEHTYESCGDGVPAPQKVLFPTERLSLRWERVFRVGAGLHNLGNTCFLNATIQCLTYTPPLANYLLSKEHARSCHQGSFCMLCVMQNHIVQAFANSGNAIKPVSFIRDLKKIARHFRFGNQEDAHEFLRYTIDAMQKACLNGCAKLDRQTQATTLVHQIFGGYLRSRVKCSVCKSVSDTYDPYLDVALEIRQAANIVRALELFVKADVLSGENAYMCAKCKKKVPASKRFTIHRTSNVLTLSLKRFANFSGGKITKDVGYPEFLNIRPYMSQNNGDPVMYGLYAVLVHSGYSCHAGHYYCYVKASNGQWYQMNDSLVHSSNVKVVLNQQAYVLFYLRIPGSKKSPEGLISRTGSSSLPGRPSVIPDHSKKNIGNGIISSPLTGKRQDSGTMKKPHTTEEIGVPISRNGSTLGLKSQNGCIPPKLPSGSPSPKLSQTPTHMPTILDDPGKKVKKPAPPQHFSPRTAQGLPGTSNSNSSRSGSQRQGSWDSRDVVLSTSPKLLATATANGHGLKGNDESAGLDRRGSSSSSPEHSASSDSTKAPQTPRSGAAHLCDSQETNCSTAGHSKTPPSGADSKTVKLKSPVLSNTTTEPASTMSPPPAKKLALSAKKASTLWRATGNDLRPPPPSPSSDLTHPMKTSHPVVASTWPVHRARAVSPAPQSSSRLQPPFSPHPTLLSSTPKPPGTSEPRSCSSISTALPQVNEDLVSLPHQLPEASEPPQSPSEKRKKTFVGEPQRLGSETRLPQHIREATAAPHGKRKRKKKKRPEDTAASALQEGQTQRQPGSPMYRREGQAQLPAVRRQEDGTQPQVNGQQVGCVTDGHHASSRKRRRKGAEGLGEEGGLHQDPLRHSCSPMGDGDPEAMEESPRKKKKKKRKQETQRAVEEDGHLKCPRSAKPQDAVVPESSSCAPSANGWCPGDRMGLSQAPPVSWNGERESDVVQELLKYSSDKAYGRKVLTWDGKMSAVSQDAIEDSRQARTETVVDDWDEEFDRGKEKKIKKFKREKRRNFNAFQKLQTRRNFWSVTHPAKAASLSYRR
Method in brief: as §1

USP38 = target: T2, USP38 (UniProt Q8NB14)
T2 sequence (whole entry): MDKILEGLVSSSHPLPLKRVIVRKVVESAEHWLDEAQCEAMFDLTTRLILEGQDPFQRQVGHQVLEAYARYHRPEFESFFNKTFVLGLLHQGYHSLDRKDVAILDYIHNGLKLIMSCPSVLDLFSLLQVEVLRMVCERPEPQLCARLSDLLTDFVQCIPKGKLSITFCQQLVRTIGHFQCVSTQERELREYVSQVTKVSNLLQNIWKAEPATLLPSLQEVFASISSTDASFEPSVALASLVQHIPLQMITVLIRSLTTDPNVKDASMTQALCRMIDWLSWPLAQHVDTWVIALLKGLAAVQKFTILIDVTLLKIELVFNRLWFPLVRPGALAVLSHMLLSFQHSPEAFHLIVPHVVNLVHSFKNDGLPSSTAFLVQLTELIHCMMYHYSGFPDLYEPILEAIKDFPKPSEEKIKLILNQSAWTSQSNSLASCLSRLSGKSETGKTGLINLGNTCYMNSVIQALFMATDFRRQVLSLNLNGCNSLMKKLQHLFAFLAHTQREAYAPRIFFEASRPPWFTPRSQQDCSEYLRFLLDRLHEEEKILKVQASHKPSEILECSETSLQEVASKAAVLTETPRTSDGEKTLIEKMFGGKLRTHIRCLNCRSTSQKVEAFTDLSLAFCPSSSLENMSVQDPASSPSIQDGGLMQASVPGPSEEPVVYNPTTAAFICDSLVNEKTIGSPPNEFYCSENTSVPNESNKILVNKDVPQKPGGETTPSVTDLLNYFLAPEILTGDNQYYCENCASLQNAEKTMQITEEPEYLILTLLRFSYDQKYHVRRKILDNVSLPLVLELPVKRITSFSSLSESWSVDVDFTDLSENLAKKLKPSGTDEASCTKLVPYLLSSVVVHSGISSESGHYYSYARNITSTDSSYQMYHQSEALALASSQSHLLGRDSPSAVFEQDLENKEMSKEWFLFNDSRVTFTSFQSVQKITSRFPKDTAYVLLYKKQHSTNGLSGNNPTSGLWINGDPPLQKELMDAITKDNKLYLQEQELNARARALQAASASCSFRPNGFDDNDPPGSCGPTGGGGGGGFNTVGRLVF
Method in brief: as §1

USP39 = target: T3, USP39 (UniProt Q53GS9)
T3 sequence (whole entry): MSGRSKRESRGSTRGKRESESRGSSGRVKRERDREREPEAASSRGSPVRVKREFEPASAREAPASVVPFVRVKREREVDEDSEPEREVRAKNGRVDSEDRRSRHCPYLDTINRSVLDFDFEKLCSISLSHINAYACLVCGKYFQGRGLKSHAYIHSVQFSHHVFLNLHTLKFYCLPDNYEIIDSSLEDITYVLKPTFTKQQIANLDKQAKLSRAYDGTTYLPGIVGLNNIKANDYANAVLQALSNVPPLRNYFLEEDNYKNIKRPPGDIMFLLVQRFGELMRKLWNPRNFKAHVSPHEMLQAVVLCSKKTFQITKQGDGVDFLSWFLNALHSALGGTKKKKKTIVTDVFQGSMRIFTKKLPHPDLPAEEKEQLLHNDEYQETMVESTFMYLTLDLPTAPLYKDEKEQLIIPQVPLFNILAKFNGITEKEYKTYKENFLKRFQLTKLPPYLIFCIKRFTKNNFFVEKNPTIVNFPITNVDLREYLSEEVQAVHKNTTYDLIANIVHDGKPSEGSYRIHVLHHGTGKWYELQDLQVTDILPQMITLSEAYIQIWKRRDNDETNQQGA
Method in brief: as §1

USP4 = target: T4, USP4 (UniProt Q13107)
T4 sequence (whole entry): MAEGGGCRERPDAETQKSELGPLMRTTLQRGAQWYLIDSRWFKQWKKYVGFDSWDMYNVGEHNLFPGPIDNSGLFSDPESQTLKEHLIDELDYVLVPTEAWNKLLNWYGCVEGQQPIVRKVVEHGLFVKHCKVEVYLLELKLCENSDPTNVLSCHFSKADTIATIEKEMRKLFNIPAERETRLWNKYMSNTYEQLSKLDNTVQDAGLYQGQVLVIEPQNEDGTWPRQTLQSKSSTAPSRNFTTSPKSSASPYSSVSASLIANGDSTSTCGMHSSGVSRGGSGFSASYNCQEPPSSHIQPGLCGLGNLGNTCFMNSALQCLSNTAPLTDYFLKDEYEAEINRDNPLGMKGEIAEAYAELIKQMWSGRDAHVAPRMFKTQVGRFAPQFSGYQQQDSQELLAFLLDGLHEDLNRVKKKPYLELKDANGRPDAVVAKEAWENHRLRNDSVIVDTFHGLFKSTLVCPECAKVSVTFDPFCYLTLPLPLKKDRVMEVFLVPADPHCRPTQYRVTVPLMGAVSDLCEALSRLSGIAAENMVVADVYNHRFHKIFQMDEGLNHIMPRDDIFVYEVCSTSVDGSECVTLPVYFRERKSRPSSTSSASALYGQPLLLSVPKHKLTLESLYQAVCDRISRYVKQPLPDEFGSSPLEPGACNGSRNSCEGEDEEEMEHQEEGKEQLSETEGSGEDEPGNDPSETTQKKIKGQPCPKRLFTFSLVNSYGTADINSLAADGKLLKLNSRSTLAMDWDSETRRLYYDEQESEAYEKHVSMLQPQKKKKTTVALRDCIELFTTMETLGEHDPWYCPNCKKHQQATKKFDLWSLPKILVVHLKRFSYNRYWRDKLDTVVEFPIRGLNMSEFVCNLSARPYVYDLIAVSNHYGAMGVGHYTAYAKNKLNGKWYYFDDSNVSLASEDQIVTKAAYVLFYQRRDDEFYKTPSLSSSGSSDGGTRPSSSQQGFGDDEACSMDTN
Method in brief: as §1

Measured: log2 ratio of Biotin-Ahx-Ub-VS probe labelling

Cc1n[nH]c2c1CN(C(=O)CCl)CC2
inactive: USP34 -0.404 | USP36 -0.284 | USP38 -0.715 | USP39 0.183 | USP4 -0.888
